# Screen size: about 53,000 sequences; about 3,700 (7%) were called active.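 Rule for the calls: active = gene knockdowns whose robust z-score for IL-1 alpha signal is at least 2 or at most -2, so actives lie on both sides; inactive = the rest.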 Shown is part of a subset that was picked to be rich in actives.
# Test: Components of the Cytosolic LPS Sensing Pathway: Gene Identification via Genome-wide siRNA Screen;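 note: robust z of the log signal after scaling to non-targeting control siRNA wells of the plate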
# Settings: RAW264.7 macrophages, IL-1a HTRF, actives lie on both sides, screened at 100 nM (by protocol), cells primed 5 h with Pam3CSK4 first
# Method in brief: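 Using IL-1a HTRF as read-out, the screen measured release from RAW264.7 cells after 48h siRNA knockdown (100 nM), 5 h Pam3CSK4 priming and 24 h cytosolic LipidA. Values were expressed relative to negative-control wells as robust z-scores.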
row,Sequence,z-score
1,GGUGAAACUAAAAAUGGUCTT against Egfl6,-1.07 (inactive)
2,GGACUCCAAGAUCAUGGUCTT against Pnck,1.07 (inactive)
3,GAUCCCUGGAUUGUGGAGUTT against 2310057N15Rik,0.26 (inactive)
4,GGGUUAAGGUAGUUUCUAATT against 4930579C12Rik,0.613 (inactive)
5,GGCUCAUCCCAAUGCUAUATT against Sdc3,0.304 (inactive)
6,CGUAGCUGUAAUUCUUCAGTT against Pcdhgb2,2.02 (active)
7,CGGUGGAAUUCGUUAGAAGTT against Ireb2,-0.183 (inactive)
8,GGCAGGACAUUCUCAAAUCTT against Praf2,2.51 (active)
9,GGAUGCUUUACCAAAUGAATT against Slc44a3,0.147 (inactive)
10,GGUGUUGUCAGAAGUUUAATT against Slc22a13b,1.8 (inactive)
11,GGCAGAUGUGUUUGCUUUUTT against Pbk,3.51 (active)
12,GAGAAAGAUAAUUACCUGGTT against Tnfrsf22,0.552 (inactive)
13,GCUGCUUUGGGCACAAGAUTT against Nppb,0.428 (inactive)
14,GCAAUCACCAAAUCACUAGTT against Fstl1,-0.123 (inactive)
15,CCAUCCUAAGCAGAGUCACTT against Frg2f1,-0.446 (inactive)
16,CGCUACGACUAGAGUUUGCTT against Rbpms,2.36 (active)
17,GGCAGAGCCUGGAUUUAUCTT against 2610524H06Rik,-0.582 (inactive)
18,GCUACUCGCGUUUAAUUUUTT against Slc9a9,-0.238 (inactive)
19,GCCAGGAGUACUGUAUAUATT against Spint1,-0.366 (inactive)
20,GGAAGUGGCCUUAAAGUAUTT against Arhgef37,-1.67 (inactive)
21,GCAAGCAGACUUGUCCUUCTT against Hnrnpc,-0.155 (inactive)
22,CCGUUGGAUACUGUAGUUCTT against Gpr152,0.023 (inactive)

row,Sequence,z-score
1,GGCAUCUGAGUGAUAUAAATT against Dcps,0.109 (inactive)
2,GGUAGAAACUGACCACAUATT against Aifm1,0.917 (inactive)
3,GGCUGUGUGAGUCUGCUCATT against Ankrd55,-0.0408 (inactive)
4,GGGCUACACUUCUGUCUACTT against Nanos3,-1.26 (inactive)
5,GGAACAUUUGAAGUGCAAATT against Ilf2,-0.45 (inactive)
6,CCCGUCACCACUUAACAUGTT against Rasal2,0.699 (inactive)
7,GGAAUACUGAAUUUAAGGATT against Olfr1416,1.25 (inactive)
8,GGAACUGCCUGAAAAAAUGTT against Dcn,-2.76 (active)
9,GCCGCUUAUAUGUAUCGCUTT against Adipoq,2.54 (active)
10,GGAGUUCGUACCCUUAUCCTT against Rtel1,-2.2 (active)
11,GGAAAAUGGAAUCUUCGGUTT against Pus10,-1.4 (inactive)
12,GGCACGAGCUCUCAUCUUUTT against Slc27a4,-0.752 (inactive)
13,GGGACUAGACUUCUUCGGATT against Ddx52,0.186 (inactive)
14,GCACCUUUGAGUGCAACAUTT against Rnf185,-2.37 (active)
15,CCUGAUGGAUGAUGAAUCATT against Trap1a,-1.42 (inactive)
16,GGACUUUUGGCACUCUUAUTT against Snx10,0.127 (inactive)
17,GGUAAUCGUGUAUUCAUAUTT against Dph5,-0.327 (inactive)
18,GGCCAUGAUUUACGACGACTT against C1qtnf4,-1.22 (inactive)
19,GGUAAAAGACUAAAGAAGATT against Coch,-0.485 (inactive)
20,CUACCUACUCCAUGUGGUGTT against Gpihbp1,-0.55 (inactive)
21,GGGAGCUAUUUAUCCUAUUTT against Zc4h2,0.214 (inactive)
22,GGAAGUGAAGACCUUCUUCTT against St3gal4,-0.898 (inactive)

row,Sequence,z-score
1,CCACAUGCCAAAAUAAUACTT against Oxr1,-0.771 (inactive)
2,CCGCACCAUUCAGCUUUUUTT against Mmgt2,0.446 (inactive)
3,CCGGAUGUGCCUUGUCUACTT against Ckap5,-1.58 (inactive)
4,GCUGCCUACCUGUGAAAGUTT against Pgam2,2.82 (active)
5,GGAAGUCAAGCAAAAGUUUTT against Hsd17b7,-0.516 (inactive)
6,GGACCAAGCCACCAAAACUTT against Vmn1r78,-2.28 (active)
7,CGUACCUAAGCAUACCAGCTT against Gpr20,4.94 (active)
8,GGAUUUUUGCACUCAGUAATT against Olfr1256,1.26 (inactive)
9,GGAACAACUGAAAAUGAAGTT against Ppp1r21,-1.21 (inactive)
10,GCAAUUUAAGUUUAGGAGATT against Heatr1,-0.215 (inactive)
11,GGGUUGUUGAGACUUCCACTT against Hmbs,2.79 (active)
12,GCAGUUAUGUUAUAGCUGCTT against Ctu2,0.0152 (inactive)
13,GGAUUGUCAGAGAAAGAGATT against Syt3,-0.751 (inactive)
14,GGAUGUCUCGGAACUAAGGTT against Med28,-0.571 (inactive)
15,UUGGUUCAACCUCAUCAUATT against Olfr869,2.07 (active)
16,CCGAUAAUAUCAAUGGAAATT against Med24,0.744 (inactive)
17,CCCGUCAAUACCACUUACCTT against Sidt2,2.19 (active)
18,CCAGUAAACCUACAUGUUCTT against Htr3b,-0.024 (inactive)
19,GGUUUAUGAGCUCUACGCCTT against Tmem11,-0.843 (inactive)
20,GCUUUGUUUGAAAAUGCGATT against Nrde2,-0.66 (inactive)
21,GGAACCAGGUAGCAGAUCUTT against Cdk2ap2,-2.61 (active)
22,GGAAGUUGAAAUGCUGUCGTT against Clcnka,-2.24 (active)

row,Sequence,z-score
1,CGGUAGAGUGCUUACGCAATT against Camk2g,0.869 (inactive)
2,GCUACGUUUACUGACCACATT against Bcat1,1.55 (inactive)
3,GGCAAUUCUGAAGAAACCATT against Ogn,-2.23 (active)
4,GGUCAAGUCAAGAGUGAGATT against BC048562,0.2 (inactive)
5,GGCAUCUUAUUUCUUGUUATT against Tbkbp1,-0.56 (inactive)
6,GCUUGUGGAUUCGAUUUGGTT against Gtf3c5,0.485 (inactive)
7,CCUACUAAACUCAGUCUUUTT against Kap,1.08 (inactive)
8,CCAAACAACCAGCUAAUAUTT against Mia3,-0.375 (inactive)
9,GGGACAUUAUGCUUAUGACTT against Srsf7,-0.513 (inactive)
10,GGCCUUGGCAAUUAUUUGUTT against Syap1,-0.0759 (inactive)
11,GGAUUCAAGGAAGGCCUUCTT against Myl7,-0.146 (inactive)
12,GGUAUUCAGUAUUUUGACUTT against Olfr196,1.56 (inactive)
13,GGCCUUCACUGGUUAAAAUTT against Ankrd6,0.0966 (inactive)
14,GGCCACCAAGAAAUUCAAATT against Cd22,4.16 (active)
15,GGAUACACACAGAGAAUAUTT against Arhgef10l,0.161 (inactive)
16,GGUAGAUAACCUGAUUUAUTT against Slc7a6,2.22 (active)
17,GCUGGAUACUAAUUGCUUATT against Parva,1.27 (inactive)
18,GGACCAGACAGGAAGUAUUTT against Snx20,2.3 (active)
19,GGCCAUUUGUUAGGACCUGTT against Prmt6,0.205 (inactive)
20,CCUUGAUCUACAUAGAACCTT against Olfr177,0.338 (inactive)
21,GUGGGAUUCCAGUAGAAAUTT against Olfr1116,0.559 (inactive)
22,GGAUUUAUUUGCCAACACUTT against Actbl2,-2.28 (active)

row,Sequence,z-score
1,GGCUGUGCGUGUUACAAAATT against Erlin1,0.501 (inactive)
2,GCACCAAUACAUUUGGACCTT against Nabp1,1.74 (inactive)
3,GGAAAUGCCACCAAAGAACTT against Slc38a11,-0.168 (inactive)
4,GGCAUCUUCAUGUACUUGCTT against Olfr1445,1.5 (inactive)
5,GGAUGUGGGUGGAUAUCAUTT against Sit1,0.145 (inactive)
6,GCUGACUCUUAGAUAAAUATT against Seh1l,-0.81 (inactive)
7,GGAUCCAUGCUGUCAGUGGTT against Sftpa1,2.17 (active)
8,GGAUUUAACCCUGAGAUACTT against Grpel2,0.621 (inactive)
9,GCUCCUAAAAAGGCUCUUUTT against H2ac18,-0.463 (inactive)
10,GCUGUGAUCUCAGUAUUCATT against Strbp,0.443 (inactive)
11,GGGAGAUUAAUCAAGAACUTT against Ccnc,0.809 (inactive)
12,GGCAGAAAGCAGAAACAGUTT against Mok,-0.901 (inactive)
13,GGGUUCAAGAGAUGGGAAUTT against Efna5,0.453 (inactive)
14,GCGGGAACCAUUUUUGUGATT against Cdh11,-1.18 (inactive)
15,GGUCCAGUGAAAUAAUAUCTT against Orc3,0.774 (inactive)
16,GACUGAACAGAUCUACUCUTT against Klra7,-0.413 (inactive)
17,GGGCCAAAUUUGAAUCCCUTT against Rcan1,-2.09 (active)
18,GCACAGAGUCUAGUGUUUATT against Ube2j2,0.325 (inactive)
19,GCAUAAGCCUAAAAAUUCUTT against Ptprd,0.43 (inactive)
